Results taken from the supplement of paper PMC13380429.

How the values were obtained:
[1] = tested on: Vero E6 infected with SARS-CoV-2; test: morphology score (similarity to uninfected cells); higher = more like uninfected cells; conditions: 24 h
[2] = tested on: Vero E6 infected with SARS-CoV-2; test: SARS-CoV-2 infection rate relative to infected DMSO; higher = more infection, active = 60 or less; conditions: 24 h

SMILES | morphology score [1] | SARS-CoV-2 infection rate [2]
O=C(c1ccc(/C=C/c2n[nH]c3ccccc23)cc1)N1CCNCC1 (10 µM) | 0.964 | 94.5% (inactive)
Nc1ccc(-c2ccc3ncc4ccc(=O)n(-c5cccc(C(F)(F)F)c5)c4c3c2)cn1 [torin-2] (10 µM) | 0.162 | 86.5% (inactive)
COc1ccc(C(=O)Nc2sc3c(c2C(N)=O)CCCC3)cc1OC (10 µM) | -0.0466 | 96.5% (inactive)
CCCNC(=O)Nc1ccc(Oc2ncnc3cc(OC)c(OC)cc23)cc1Cl (10 µM) | -0.0266 | 108% (inactive)
c1ccc2c(c1)[I+]c1ccccc1-2 [diphenyleneiodonium] (0.833333 µM) | 0.143 | 108% (inactive)
COc1ccc2c(O[C@@H]3C[C@H]4C(=O)N[C@]5(C(=O)NS(=O)(=O)C6CC6)C[C@H]5/C=C\CCCCN(C)C(=O)[C@@H]4C3)cc(-c3nc(C(C)C)cs3)nc2c1C [simeprevir] (10 µM) | 0.0609 | 88.5% (inactive)
C[C@@H]1CN(c2c(F)c(F)c3c(=O)c(C(=O)O)cn(C4CC4)c3c2F)C[C@H](C)N1 [orbifloxacin] (10 µM) | 0.149 | 96.5% (inactive)
COc1cc2c(cc1OC)CN(CCc1ccc(NC(=O)c3cccc4c(=O)c5cccc(OC)c5[nH]c34)cc1)CC2 [elacridar] (10 µM) | 0.0355 | 102% (inactive)
CC(C)(C)NCC(O)c1cc(O)cc(O)c1 (stereo not drawn) (10 µM) | 0.0272 | 113% (inactive)
CC(=O)c1c(O)cc(C)oc1=O [dehydroacetic-acid] (10 µM) | 0.121 | 93.5% (inactive)
CCCCC[C@H](O)/C=C/[C@H]1[C@H](O)CC(=O)[C@@H]1CCCCCCC(=O)O [alprostadil] (10 µM) | 0.11 | 90.5% (inactive)
O=C1c2ccc(Nc3ccc(F)cc3F)cc2CCc2ccc(OC[C@H](O)CO)cc21 [skepinone-L] (10 µM) | -0.053 | 113% (inactive)
Oc1ccc(C2CNCCc3c2cc(O)c(O)c3Cl)cc1 (stereo not drawn) [fenoldopam] (10 µM) | 0.226 | 95% (inactive)
Cc1cc(C)c2c(N)c(C(=O)NCc3ccc(Cl)cc3)sc2n1 (10 µM) | 0.0846 | 99% (inactive)
CCN(CC)CCNC(=O)COc1ccc(OC)cc1 [mefexamide] (10 µM) | 0.0556 | 113% (inactive)
O=C(CCCCCCNC(=O)c1cnc(N(c2ccccc2)c2ccccc2)nc1)NO (0.833333 µM) | -0.13 | 106% (inactive)
CSc1nc2ccc3nc(NC(=O)C(c4ccccc4)c4ccccc4)sc3c2s1 (10 µM) | 0.0833 | 94.5% (inactive)
COC(=O)c1ccc(N2CCN(C)CC2)c(NC(=O)c2cccc(OC)c2)c1 (10 µM) | 0.142 | 105% (inactive)
COc1ccc(C(=O)Nc2c(Cl)cncc2Cl)cc1OC1CCCC1 [piclamilast] (10 µM) | 0.363 | 107% (inactive)
O=C1C[C@@]2(C(=O)N1)C(=O)N(Cc1ccc(Br)cc1F)C(=O)c1cccn12 [ranirestat] (10 µM) | 0.148 | 94.5% (inactive)
NCCCCN(Cc1nc2ccccc2[nH]1)[C@H]1CCCc2cccnc21 (10 µM) | 0.0412 | 102% (inactive)
O=C(O)Cc1ccc2c(c1)C(=O)c1ccccc1CO2 [isoxepac] (10 µM) | 0.152 | 103% (inactive)
C[C@]12CCC(=O)C(O)=C1CC[C@@H]1[C@@H]2CC[C@]2(C)C(=O)CC[C@@H]12 [formestane] (10 µM) | -0.134 | 115% (inactive)
CCN(C(C)=O)c1cccc(-c2ccnc3c(C#N)cnn23)c1 (10 µM) | 0.0588 | 98.5% (inactive)
Cc1cc(O)ccc1Cl [chlorocresol] (10 µM) | 0.0498 | 95.5% (inactive)
O=C(O)C(=O)Nc1cccc(-c2nnn[nH]2)c1 [acitazanolast] (10 µM) | 0.235 | 95% (inactive)
Cc1nc2ccccc2c(-c2ccc3c4c(ccnc24)CCO3)c1[C@H](OC(C)(C)C)C(=O)O (10 µM) | 0.0152 | 104% (inactive)
O=C(CCCN1CCC2(CC1)C(=O)N(Cc1cccc(F)c1)CN2c1ccccc1)c1ccc(F)cc1 [3'-fluorobenzylspiperone] (0.833333 µM) | 0.325 | 103% (inactive)
Cn1c(=O)cc(N2CCC[C@@H](N)C2)n(Cc2cc(F)ccc2C#N)c1=O [trelagliptin] (10 µM) | 0.194 | 99% (inactive)
